MEKK3 PB1 HTS – raises or lowers MEK5 binding to the human MEKK3 PB1 domain; Q99759; bead-based flow cytometry, Alexa488-MEK5 binding to MEKK3; actives lie on both sides; 0 = blocked by unlabeled MEK5, 100 = vehicle; binding response (% of control), % at 10 µM; hit rate 1.4% among 290,000; AID 1529;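 active = binding response more than 3 SD above or below the average of its plate-row segment, actives on both sides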;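 also: Alexa488 bead fluorescence after subtracting the streptavidin-only scavenger bead signal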
Target sequence (Q99759 whole entry, looked up, the tested form may be a part): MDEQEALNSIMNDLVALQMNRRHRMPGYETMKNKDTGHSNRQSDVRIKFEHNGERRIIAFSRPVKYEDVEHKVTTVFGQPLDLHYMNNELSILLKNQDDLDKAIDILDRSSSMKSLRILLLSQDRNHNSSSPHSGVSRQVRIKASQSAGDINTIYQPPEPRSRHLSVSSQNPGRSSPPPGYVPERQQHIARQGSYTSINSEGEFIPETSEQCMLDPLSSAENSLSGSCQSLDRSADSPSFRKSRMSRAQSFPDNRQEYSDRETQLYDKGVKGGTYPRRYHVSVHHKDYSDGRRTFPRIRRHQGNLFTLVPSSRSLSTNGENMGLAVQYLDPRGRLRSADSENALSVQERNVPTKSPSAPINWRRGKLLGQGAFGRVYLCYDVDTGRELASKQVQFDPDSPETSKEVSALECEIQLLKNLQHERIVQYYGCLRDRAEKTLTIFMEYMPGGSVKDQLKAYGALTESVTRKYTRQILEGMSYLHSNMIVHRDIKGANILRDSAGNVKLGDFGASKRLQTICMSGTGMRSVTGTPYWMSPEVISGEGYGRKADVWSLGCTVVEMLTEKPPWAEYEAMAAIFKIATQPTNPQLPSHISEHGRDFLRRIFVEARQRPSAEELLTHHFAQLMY
MEKK2 WT-MEK5 – raises or lowers MEK5 binding to wildtype human MEKK2 PB1 domain. bead flow cytometry, Alexa488-MEK5 binding to MEKK2 WT; actives lie on both sides. hit rate 1.1% among 290,000. Q9Y2U5. binding response (% of control), % at 10 µM. AID 1531; in the data active = binding response below about 67% or above about 130%
GRK2 inh – blocks RNA aptamer binding to human GRK2. hit rate 0.59% among 330,000. bead flow cytometry, FAM-aptamer displacement from GRK2. inhibition of aptamer binding, % at 10 µM;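 active = inhibition of aptamer binding above 40%, roughly 3 SD of noise, on plates passing a quality check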;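 also: median bead fluorescence of bound FAM aptamer so fluorescent compounds give negative values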
MEKK2mut PB1 HTS – signal of MEK5 binding to mutant human MEKK2 PB1 domain; bead flow cytometry, Alexa488-MEK5 binding to MEKK2 mutant; percent response, % at 10 µM; hit rate 0.35% among 290,000; in the data active = percent response above about 24%, passing the limit was not always enough
MEKK2wt confirm – raises or lowers MEK5 binding to wildtype human MEKK2, retest | bead flow cytometry, Alexa488-MEK5 binding to MEKK2 WT; actives lie on both sides | hit rate 2.4% among 5,900 | binding response (% of control), % at 10 µM | AID 1892 | shares compounds with MEKK3 PB1 HTS; in the data active = binding response below about 16% or above about 210%; inactive = in between
MEKK2mut confirm – signal of MEK5 binding to mutant human MEKK2, retest; shares compounds with MEKK3 PB1 HTS; hit rate 2% among 5,900; bead flow cytometry, Alexa488-MEK5 binding to MEKK2 mutant; AID 1893; percent response, % at 10 µM; in the data active = percent response mostly above about 71%, no sharp cut-off; inactive = mostly below about 38%;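 also: higher means compound restores mutant binding toward wildtype level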
MEKK3 confirm – confirmation of inhibitors of MEK5 binding to human MEKK3. shares compounds with MEKK3 PB1 HTS. bead flow cytometry, Alexa488-MEK5 binding to MEKK3; stronger effect = lower value. binding response (% of control), % at 10 µM. hit rate 1.8% among 5,900;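 active = binding response below 72% of control, or above a set upper limit, though filed actives all read lower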;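 also: 100% = DMSO only wells and 0% = binding blocked by excess unlabeled MEK5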
Starred values were filed as active, the others as inactive; . = not tested or not shown; [ ] = dose if it differs, or a comment. Compounds with a hit are over-represented: about 2.5% of the library has one in this group of screens.

SMILES	MEKK3 PB1 HTS	MEKK2 WT-MEK5	GRK2 inh	MEKK2mut PB1 HTS	MEKK2wt confirm	MEKK2mut confirm	MEKK3 confirm
O=C(Cn1cnc2ccccc21)N/N=C/c1ccc([N+](=O)[O-])cc1	141.0*	116.0	1.0	3.0	89.0	0.0	94.0
CCOCCCNC(=S)Nc1cc(C)cc(C)c1	141.0*	116.0	0.0	1.0	104.0	-2.0	106.0
CCC(C)(C)n1nnnc1C(c1ccc(C)cc1)N1CCN(Cc2cccnc2)CC1 (stereo not drawn)	104.0	111.0	1.0	19.0	.	.	.
O=C1N/C(=N/O)S/C1=C/c1cccc([N+](=O)[O-])c1	108.0	101.0	0.0	-6.0	.	.	.
CN(C)S(=O)(=O)c1ccc(C(=O)OC2CCOC2=O)cc1 (stereo not drawn)	95.0	92.0	4.0	-8.0	.	.	.
COc1ccc(-c2ccc(OC)c([C@H]3[C@H]4C=CC[C@@H](C)[C@@H]4C(=O)N3Cc3ccccc3)c2)cc1OC	107.0	97.0	1.0	2.0	.	.	.
O=C(CSc1nn(-c2ccccc2)c(=S)s1)Nc1ncccn1	100.0	80.0	0.0	-12.0	.	.	.
CC(=O)N/C(=C/c1ccc2c(c1)OCO2)C(=O)NCC(=O)O	97.0	97.0	0.0	0.0	.	.	.
Cc1ccc(C(C(=O)NC2CCCC2)N(C(=O)CNC(=O)c2cccs2)c2cccnc2)o1 (stereo not drawn)	71.0*[inhibitor]	106.0	1.0	4.0	102.0	2.0	104.0
CCCN1C(=O)/C(=C\C=C2\N(CC)c3ccccc3C2(C)C)SC1=S	66.0	186.0*	.	174.0*	82.0	-14.0	90.0
CCC[C@H](CN[C@@H](CNC)[C@H](C)CC)NCCc1cc(C(F)(F)F)cc(C(F)(F)F)c1	104.0	158.0*	0.0	8.0	176.0	47.0	110.0
COc1cccc(CNC(=O)C2CCCN(S(=O)(=O)c3c(C)[nH]c(=O)[nH]c3=O)C2)c1 (stereo not drawn)	83.0	87.0	3.0	-10.0	.	.	.
Cc1cccc(NC(=O)NCc2ccc3c(c2)cc(C)n3C)c1	101.0	96.0	31.0	9.0	.	.	.
CCN(C[C@H]1N[C@@](Cc2ccccc2)(C(=O)OC)[C@H]2C(=O)N(C)C(=O)[C@@H]12)C(=O)Nc1ccc(C)cc1	.	.	0.0	.	.	.	.
CN(C)CCNC(=O)C(=O)NCC1OCCN1S(=O)(=O)c1cc(F)ccc1F (stereo not drawn)	103.0	121.0	0.0	8.0	.	.	.
COc1ccc(C(CNC(=O)Cc2ccccc2F)N2CCCCC2)cc1 (stereo not drawn)	131.0*	113.0	0.0	-1.0	108.0	-1.0	103.0
N#CNC(N)=Nc1cccc(Cl)c1	122.0*	126.0	0.0	8.0	101.0	-2.0	100.0
N#CCC(=O)Nc1cc(C(F)(F)F)ccc1N1CCOCC1	101.0	102.0	1.0	-2.0	.	.	.
CC(C)C(CCNC1CCN(C)CC1)c1ccc(Cl)cc1 (stereo not drawn)	93.0	108.0	0.0	5.0	.	.	.
COC(=O)c1ccc(NC(=O)CCS(=O)(=O)c2ccc(Br)s2)cc1	98.0	98.0	0.0	2.0	.	.	.
COc1ccc(-c2oc3ncnc(NCCN4CCOCC4)c3c2-c2ccc(OC)cc2)cc1	99.0	108.0	0.0	0.0	.	.	.
CCN(CC)CCN(C(=O)c1ccc(Br)s1)c1nc2cc3c(cc2s1)OCCO3	103.0	138.0*	2.0	19.0	129.0	26.0	104.0
CN1CCN(c2ncccc2S(=O)(=O)N2CCCCC2)CC1	1.0*[inhibitor]	1.0*[inhibitor]	0.0	-2.0	98.0	-3.0	101.0
Cc1ccc(NC(=O)c2cc3c(s2)CCCC3)cc1S(=O)(=O)Nc1ccccc1Cl	133.0*	111.0	2.0	1.0	95.0	-5.0	102.0
CC(=O)Nc1ccc(OCC(O)CN2C(C)(C)CC(O)CC2(C)C)cc1 (stereo not drawn)	74.0*[inhibitor]	96.0	3.0	-1.0	102.0	-3.0	100.0
SMILES	MEKK3 PB1 HTS	MEKK2 WT-MEK5	GRK2 inh	MEKK2mut PB1 HTS	MEKK2wt confirm	MEKK2mut confirm	MEKK3 confirm
O=C1C=CN(C(=O)Oc2ccccc2)CC1	97.0	111.0	4.0	8.0	.	.	.
Cn1c(NCc2ccco2)nc2ccccc21	16.0*[inhibitor]	25.0*[inhibitor]	3.0	-22.0	110.0	15.0	113.0
COCc1cc(C)nc(SCC(=O)Nc2cc(C(F)(F)F)ccc2N2CCOCC2)c1C#N	101.0	94.0	2.0	-2.0	.	.	.
COc1ccc(S(=O)(=O)N2CCN(C(=O)c3cccs3)CC2)cc1	108.0	105.0	0.0	7.0	.	.	.
O=C(CSc1nnc(SCc2ccccc2)s1)N/N=C/C=C/c1ccco1	96.0	102.0	7.0	6.0	.	.	.
CCCCCCOc1ccc(/C(N)=N/O)cc1	100.0	100.0	1.0	7.0	.	.	.
COc1cc(CN(CCN(C)C)Cc2ccccc2)ccc1OCc1ccccc1	106.0	138.0*	0.0	10.0	126.0	14.0	106.0
COc1ccc2c(c1)-c1c(ssc1=S)C(C)(C)N2S(=O)(=O)c1ccc(C)cc1	129.0*	101.0	0.0	2.0	99.0	-2.0	101.0
COc1ccccc1-c1nnc(SCC(=O)N2CCOCC2)n1-c1ccccc1	106.0	110.0	5.0	5.0	.	.	.
CC(C)c1csc(CN2CCN(Cc3ccccc3)C(CCO)C2)n1 (stereo not drawn)	96.0	94.0	3.0	-2.0	.	.	.
CN(C)S(=O)(=O)c1cccc(NC(=O)c2cnccn2)c1	112.0	104.0	0.0	3.0	.	.	.
O=C(NCCN1CCCCCC1)c1ccc(N2CCCC2=O)cc1	101.0	145.0*	0.0	9.0	127.0	20.0	103.0
Cc1cc(OCCCCN2C(=O)NC(C)(C)C2=O)cc(C)c1Cl	104.0	105.0	1.0	1.0	.	.	.
Cc1ccc2c(c1)c1c(n2CC(O)Cn2c(C)nc3ccccc32)CCCC1 (stereo not drawn)	108.0	133.0	0.0	27.0*	123.0	14.0	105.0
O=C(CN1CCN(S(=O)(=O)c2ccccc2)CC1)Nc1ccccc1C(=O)c1ccccc1	128.0*	103.0	2.0	0.0	104.0	-4.0	99.0
O=c1c2ccccc2nc2n1CCC2	100.0	100.0	9.0	2.0	.	.	.
COc1ccc(S(=O)(=O)NCC2CCCN(Cc3cccnc3)C2)cc1 (stereo not drawn)	89.0	56.0*[inhibitor]	3.0	-4.0	99.0	-1.0	95.0
O=C(NCCC1=CCCCC1)c1cc(S(=O)(=O)N2CCOCC2)ccc1F	.	.	0.0	.	.	.	.
CCC(=O)N(C)CCc1cc2c(c(OC)c1/C=N/Nc1ccc(C(=O)O)cc1)OCO2	132.0*	119.0	0.0	30.0	107.0	11.0	107.0
CCN1CCN(Cc2ccc(NC(=O)c3cc(NC(=O)c4cncc(-c5cccs5)c4)cc(OC)c3)cc2C(F)(F)F)CC1	118.0	362.0*	0.0	133.0*	245.0*	193.0*	113.0
COc1ccc2c(c1)C(=O)/C(=C/C=C/c1ccccc1)CC2	90.0	71.0*[inhibitor]	1.0	-1.0	86.0	-7.0	99.0

Source: PubChem
